Measured values published in PubChem BioAssay.
Records with an inconclusive call do not appear. Calls of active or inactive are those of the source.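 The calls were made as follows, unless noted: active = RAM network inhibition above 8.4% in each of two replicates, 3 SD over the compound average; inconclusive = above 8.4% inhibition in only one replicate; inactive = 8.4% inhibition or less in each replicate.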

What was measured:
[1] = reducers of endogenous Her2 protein level, primary screen, SKBR3 breast tumor cells, AlphaScreen, ATP viability (AID 461;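 active = Her2 level under about 52% in both replicate screens, with viability over 70% of control, limit read from the data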;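 as to Her2 level: lower value means less Her2 protein in the cells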;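 as to viability: percent of carrier control wells set as 100% viability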); conditions: 18-24 h, measured here: SKBR3 viability, ATP luminescence, at 10 µM
[2] = target: Receptor tyrosine-protein kinase erbB-2 (Homo sapiens) (UniProt P04626); assay: as above; conditions: 18-24 h, at 10 µM, stronger effect = lower value
[3] = SK-BR-3 cell growth inhibitors, pilot screen, 24 h, human (AID 572;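 active = viability at or below 10% of carrier control in both of two separate runs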;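 also: compound exposure lasted between 18 and 24 h rather than exactly 24 h; 100% = carrier-treated control wells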); conditions: SK-BR-3 viability, CellTiter-Glo luminescence, at 10 µM, stronger effect = lower value
[4] = HUVEC growth inhibition – cell-based, human, primary screen (AID 575;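 active = viability at or below 30% in both replicate assays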;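 also: 100% = median of untreated cell wells with 0.1% DMSO on each plate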); conditions: HUVEC proliferation, CellTiter-Glo luminescence, 72 h; at 10 µM; stronger effect = lower value
[5] = growth inhibitors of H69AR lung tumor, primary screen, human, duplicate replicates (AID 580;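 active = viability at or under a set limit in both replicates, limit being median viability minus 3 SD, cut at about 48% in these data, passing the limit was not always enough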;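 also: 100% = mean luminescence of untreated wells and 0% = no signal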); conditions: H69AR lung tumor cells viability, ATP luminescence, 72 h; at 10 µM; stronger effect = lower value
[6] = reversal of MRP1-mediated doxorubicin resistance, pilot screen, H69AR cells, doxorubicin co-treatment (AID 601;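 active = viability loss from added drug above about 55%, and viability with drug at most 40%, in both replicates, limit read from the data, passing the limit was not always enough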); conditions: CellTiter-Glo, 72 h, at 10 µM; for differential viability (reversal): stronger effect = higher value
[7] = 384-well plate pilot, post-Golgi transport modulator project, inhibition of yeast transport mutant growth (AID 636; in the data active = inhibition above about 31%); conditions: absorbance 615 nm, about 18 h, stronger effect = higher value
[8] = growth suppression of yeast trafficking mutant, preliminary HTS, modulators of trafficking downstream of Golgi apparatus project, 1536-format plate, OD 615 nm (AID 637; in the data active = inhibition above about 30%); conditions: yeast transport mutant growth, absorbance 615 nm, 18 h; stronger effect = higher value
[9] = OD615 S. cerevisiae growth inhibition, permissive medium, pilot counter-assay, permissive growth control for S. cerevisiae lifespan shortening project (AID 705;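 active = growth inhibition above 25% in both replicates, a cutoff set 3 SD above the mean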); conditions: OD615, 24 h, at 10 µM, stronger effect = higher value
[10] = Restrictive medium S. cerevisiae growth inhibition, OD615, pilot screen of yeast lifespan reduction project, restrictive growth control (AID 706;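 active = growth inhibition above a set limit, 3 SD over mean compound inhibition, in both replicates, cut at about 43% in these data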;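 also: modified DeaD lifespan yeast strain shifted to restrictive glucose medium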); conditions: OD615, 48 h, at 10 µM, stronger effect = higher value
[11] = viability gain of MRP-1-high H69AR cells under doxorubicin, pilot screen, MRP-1 activator project, CellTiter-Glo, duplicate (AID 807;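 active = viability increase at or above a cutoff of the median across tested compounds plus 3 SD, cut at about 8.5% in these data, passing the limit was not always enough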;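 also: compound pretreatment 18-22 h then 72 h combined with doxorubicin; 0% = doxorubicin alone and 100% = vehicle without doxorubicin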); conditions: H69AR viability with doxorubicin, CellTiter-Glo luminescence; at 10 µM; stronger effect = higher value
[12] = growth suppression of beta-catenin knockout HCT116, pilot screen, human colon tumor cells (AID 823;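 active = cell viability at or below a set limit in both duplicate runs, the limit being the all-compound median minus 4 SD, cut at about 23% in these data, passing the limit was not always enough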;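 also: 0% = wells killed by 20 µM Hyamine and 100% = untreated DMSO cell wells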); conditions: CellTiter-Glo, 60 h, at 10 µM, stronger effect = lower value
[13] = growth suppression of PTEN-deleted HCT116, pilot screen, cell-based, HCT116 clonal line, CellTiter-Glo (AID 824;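 active = viability at or below 27.92% in each of two runs, the all-compound median minus 4 SD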;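 also: 0% = 20 µM Hyamine control and 100% = vehicle cell control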); conditions: 60 h, at 10 µM, stronger effect = lower value
[14] = inhibitors of the yeast RAM network, pilot screen, dse1pr::URA3 reporter, 5-FOA selection (AID 869;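 active = inhibition over a set limit, the all-compound mean plus 3 SD, in both replicate runs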;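 also: 0% = DMSO wells with no growth and 100% = 10 µM 1-NA-PP1 with full growth; RAM network block rescues cells from 5-FOA so hits raise OD615 growth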); conditions: S. cerevisiae dse1pr::URA3 5-FOA growth, OD615, 2 d; at 10 µM; stronger effect = higher value; strain carries analog-sensitive mutant Cbk1 kinase
[15] = RAM signaling pathway blockade in yeast – S. cerevisiae, Pdr1DBD-CYC8 efflux-inhibited sensitized strain, primary screen (AID 1298);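 also: 0% = DMSO untreated cells without growth and 100% = 10 µM 1-NA-PP1 full growth; higher means more yeast growth rescued from 5-FOA killing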; conditions: S. cerevisiae cbk1-as DSE1-URA3 strain, 5-FOA growth OD615, 2 d; at 50 µM; stronger effect = higher value
[16] = H69AR cells + 2 uM doxorubicin, measured here: viability with 2 uM doxorubicin, stronger effect = lower value
[17] = H69AR cells, compound alone cytotoxicity

Sequence of Receptor tyrosine-protein kinase erbB-2 (Homo sapiens) (P04626 whole entry, looked up): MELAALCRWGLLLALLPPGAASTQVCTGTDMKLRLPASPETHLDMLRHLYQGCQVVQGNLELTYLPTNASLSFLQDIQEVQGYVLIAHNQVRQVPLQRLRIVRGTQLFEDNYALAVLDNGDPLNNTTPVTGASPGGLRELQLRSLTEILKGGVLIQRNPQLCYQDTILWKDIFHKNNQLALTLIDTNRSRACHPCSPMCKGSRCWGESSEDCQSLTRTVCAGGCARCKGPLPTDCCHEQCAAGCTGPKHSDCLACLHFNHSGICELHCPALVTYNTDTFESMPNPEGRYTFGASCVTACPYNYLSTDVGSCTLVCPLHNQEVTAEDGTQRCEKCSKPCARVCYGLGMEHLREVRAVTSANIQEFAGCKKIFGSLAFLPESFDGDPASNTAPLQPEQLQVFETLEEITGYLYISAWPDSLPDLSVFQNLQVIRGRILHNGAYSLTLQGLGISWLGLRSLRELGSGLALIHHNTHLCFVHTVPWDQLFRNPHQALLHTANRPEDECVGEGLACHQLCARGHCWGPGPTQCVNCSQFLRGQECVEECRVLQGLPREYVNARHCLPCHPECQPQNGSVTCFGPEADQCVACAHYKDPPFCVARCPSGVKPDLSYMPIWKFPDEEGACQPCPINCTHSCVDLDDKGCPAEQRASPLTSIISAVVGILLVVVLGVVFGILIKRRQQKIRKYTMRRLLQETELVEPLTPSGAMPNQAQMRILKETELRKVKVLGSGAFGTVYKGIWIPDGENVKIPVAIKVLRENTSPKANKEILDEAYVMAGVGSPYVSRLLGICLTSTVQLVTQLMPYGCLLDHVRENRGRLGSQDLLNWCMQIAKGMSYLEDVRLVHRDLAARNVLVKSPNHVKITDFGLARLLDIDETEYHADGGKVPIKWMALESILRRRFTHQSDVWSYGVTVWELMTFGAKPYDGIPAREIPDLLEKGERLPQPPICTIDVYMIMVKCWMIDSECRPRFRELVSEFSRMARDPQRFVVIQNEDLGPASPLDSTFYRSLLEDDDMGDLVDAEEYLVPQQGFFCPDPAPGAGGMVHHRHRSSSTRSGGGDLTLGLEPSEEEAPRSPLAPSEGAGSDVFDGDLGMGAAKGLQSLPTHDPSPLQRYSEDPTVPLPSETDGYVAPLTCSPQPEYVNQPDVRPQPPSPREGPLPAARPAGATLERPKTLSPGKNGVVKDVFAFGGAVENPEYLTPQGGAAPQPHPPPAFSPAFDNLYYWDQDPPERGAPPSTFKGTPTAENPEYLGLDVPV

Structure (SMILES) | viability [1] | Her2 level [2] | viability [3] | viability [4] | viability [5] | differential viability (reversal) ([6]; H69AR cells + 2 uM doxorubicin) | viability [6, 16] | viability [6, 17] | inhibition [7] | inhibition [8] | growth inhibition [9] | growth inhibition [10] | viability increase [11] | viability [12] | viability [13] | inhibition [14] | RAM network inhibition [15]
COc1ccc(C2C(C(C)=O)=C(C)N=c3s/c(=C/c4ccc5c(c4)OCO5)c(=O)n32)cc1 (stereo unspecified) | 85% | 97.5% (inactive) | 85% (inactive) | 91.7% (inactive) | 112% (inactive) | 17.7% (inactive) | 94.4% | 112% | -7.81% (inactive) | -3.49% (inactive) | -11.4% (inactive) | -17.4% (inactive) | 3.84% (inactive) | 90.1% (inactive) | 83.9% (inactive) | 0.93% (inactive) | -0.74% (inactive)
CCOC(=O)c1[nH]c(C)c(C(=O)Nc2ccc(C)cc2C)c1C | 91.5% | 92% (inactive) | 91.5% (inactive) | 54.8% (inactive) | 22.2% (active) | -28.5% (inactive) | 50.7% | 22.2% | -3.72% (inactive) | -3.5% (inactive) | -12.6% (inactive) | -5.29% (inactive) | -6.07% (inactive) | – | 32.8% (inactive) | 1.79% (inactive) | 0.04% (inactive)
CC(C)c1ccc(NC(=O)CCNS(=O)(=O)c2cccc3nonc23)cc1 | 98.5% | 89% (inactive) | 98.5% (inactive) | 84.6% (inactive) | 95.3% (inactive) | 1.35% (inactive) | 93.9% | 95.3% | -8.9% (inactive) | -3.17% (inactive) | -7.97% (inactive) | -5.83% (inactive) | -1.42% (inactive) | – | 86.3% (inactive) | 0.265% (inactive) | 1.64% (inactive)
O=C(c1cnccn1)N(c1ccccc1)C1(C(=O)NC2CCCC2)CCCCC1 | 118% | 106% (inactive) | 118% (inactive) | 96% (inactive) | 99.1% (inactive) | -2.94% (inactive) | 102% | 99.1% | -8.77% (inactive) | -1.75% (inactive) | -9.55% (inactive) | -12.1% (inactive) | -1.49% (inactive) | – | 96% (inactive) | 1.56% (inactive) | 3.39% (inactive)
CCOC(=O)c1cc2c(=O)n3ccccc3nc2n(CC(C)C)c1=NC(=O)c1ccco1 | 84.5% | 83% (inactive) | 84.5% (inactive) | 70.4% (inactive) | 7.19% (active) | 4.44% (inactive) | 2.75% | 7.19% | -2.47% (inactive) | -3.33% (inactive) | 1.45% (inactive) | 4.24% (inactive) | -7.74% (inactive) | – | 37.7% (inactive) | 0.955% (inactive) | 5.64% (inactive)
O=C(CSC1=NCCS1)NCc1ccco1 | 84% | 108% (inactive) | 84% (inactive) | 80.6% (inactive) | 90.1% (inactive) | 1.28% (inactive) | 88.8% | 90.1% | -0.54% (inactive) | 26.5% (inactive) | 6.88% (inactive) | 47.7% (active) | -3.56% (inactive) | – | 100% (inactive) | 2.73% (inactive) | 3.89% (inactive)
O=C(CCNS(=O)(=O)c1cccc2nsnc12)Nc1ccc2c(c1)OCCO2 | 90.5% | 96% (inactive) | 90.5% (inactive) | 88.7% (inactive) | 101% (inactive) | 12.9% (inactive) | 88.5% | 101% | -7.95% (inactive) | -1.11% (inactive) | -7.75% (inactive) | -0.065% (inactive) | -3.8% (inactive) | – | 98.9% (inactive) | 2.37% (inactive) | 4.76% (inactive)
Cc1cccc(Cc2c(C)nc3nc(SCC(=O)NCc4ccco4)nn3c2C)c1 | 106% | 85.5% (inactive) | 106% (inactive) | 61.8% (inactive) | 49.6% (active) | -27.8% (inactive) | 77.4% | 49.6% | -4.59% (inactive) | -0.33% (inactive) | 2.65% (inactive) | 21.9% (inactive) | -3.35% (inactive) | – | 81.9% (inactive) | 1.14% (inactive) | 4.46% (inactive)
COC(=O)C1(C(F)(F)F)N=C2Sc3ccccc3N2C(N2CCOCC2)=N1 (stereo unspecified) | 91% | 89% (inactive) | 91% (inactive) | 81.5% (inactive) | 92.5% (inactive) | -0.935% (inactive) | 93.4% | 92.5% | -5.73% (inactive) | 5.17% (inactive) | -9.31% (inactive) | -10% (inactive) | -1.24% (inactive) | – | 53.8% (inactive) | 1.03% (inactive) | 2.93% (inactive)
Cc1ccc(Cn2c(CN3CCOCC3)nc3c2c(=O)n(C)c(=O)n3C)cc1 | 80.5% | 89.5% (inactive) | 80.5% (inactive) | 90.5% (inactive) | 102% (inactive) | 2.54% (inactive) | 99.6% | 102% | -5.14% (inactive) | 0% (inactive) | -18% (inactive) | -8.04% (inactive) | -4.67% (inactive) | 92.4% (inactive) | – | 2.71% (inactive) | 2.86% (inactive)
